Results: PubChem BioAssay (EPA / NIEHS)
Inconclusive results are not listed. The source made the active and inactive calls. The calls were made as follows: active = hit-call score of the fitted dose curve at least 0.9, where 1 is the maximum; inconclusive = response in the unintended direction; inactive = score below 0.9.

What follows are compounds tested against Bile acid receptor (Homo sapiens) (UniProt Q96RI1) (assay: OT_FXR_FXRSRC1_0480: Odyssey Thera (OT) 8-hour HEK293T Protein-Complementation Assay for Farnesoid X receptor/SRC-1 Co-activator (AID 2283383)).
Protocol: OT_FXR_FXRSRC1_0480 is a cell-based assay that uses HEK293T, a human kidney cell line, with measurements taken at 8 hours after chemical dosing in a 384-well plate.OT_FXR_FXRSRC1_0480 is one of one assay component(s) measured or calculated from the OT_FXR_FXRSRC1_0480 assay. It is designed to make measurements of protein fragment complementation, a form of binding reporter, as detected with fluorescence intensity signals by Protein-fragment Complementation technology.Data from the assay component OT_FXR_FXRSRC1_0480 was analyzed into 1 assay endpoint. This assay endpoint, OT_FXR_FXRSRC1_0480, was analyzed in the positive analysis fitting direction relative to DMSO as the negative control and baseline of activity. Using a type of binding reporter, measures of receptor for gain-of-signal activity can be used to understand the binding at the pathway-level as they relate to the gene NR1H4. Furthermore, this assay endpoint can be referred to as a primary readout, because the performed assay has only produced 1 assay endpoint. To generalize the intended target to other relatable targets, this assay endpoint is annotated to the nuclear receptor intended target family, where the subfamily is non-steroidal.
Protein-fragment complementation assay, or PCA, is a method for the identification and quantification of protein-protein interactions. In the PCA, the proteins of interest ("bait" and "prey") are each covalently linked to fragments of a third protein (e.g. DHFR, which acts as a "reporter"). Interaction between the bait and the prey proteins brings the fragments of the reporter protein in close proximity to allow them to form a functional reporter protein whose activity can be measured.

Chain of Bile acid receptor (Homo sapiens) (Q96RI1 whole entry, looked up, the tested form may be a part): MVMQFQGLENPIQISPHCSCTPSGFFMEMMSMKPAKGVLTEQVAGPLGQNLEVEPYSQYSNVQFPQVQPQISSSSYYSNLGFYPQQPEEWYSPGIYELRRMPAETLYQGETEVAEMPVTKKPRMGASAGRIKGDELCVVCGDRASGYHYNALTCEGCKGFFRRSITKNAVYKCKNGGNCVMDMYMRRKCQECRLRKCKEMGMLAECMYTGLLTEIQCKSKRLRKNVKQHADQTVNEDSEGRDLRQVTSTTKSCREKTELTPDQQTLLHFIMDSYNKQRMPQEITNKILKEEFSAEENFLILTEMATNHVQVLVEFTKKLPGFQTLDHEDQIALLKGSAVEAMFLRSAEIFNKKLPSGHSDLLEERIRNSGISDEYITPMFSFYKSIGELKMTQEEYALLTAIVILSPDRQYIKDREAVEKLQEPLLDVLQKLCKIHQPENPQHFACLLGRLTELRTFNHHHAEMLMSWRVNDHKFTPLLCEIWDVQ

Structure (SMILES) | AC50 | outcome
BrC1CCC(Br)C(Br)CCC(Br)C(Br)CCC1Br (stereo unspecified) | 18.2 µM (active) | 
COc1c(Cl)c(Cl)c(Cl)c(Cl)c1Cl |  | inactive
O=C1NC(=O)c2ccccc21 |  | inactive
c1ccc(CCCc2ccccn2)cc1 | 50 µM (active) | 
CCC(=O)/C=C/C1C(C)=CCCC1(C)C (stereo unspecified) | 50 µM (active) | 
C=CC(C)(O)CCC=C(C)CCC=C(C)C (stereo unspecified) | 59.4 µM (active) | 
CCCC/C=C\CCCCCCCCCC=O |  | inactive
O=Nc1ccc(Nc2ccccc2)cc1 |  | inactive
CC(=O)C=CC1=C(C)CCCC1(C)C |  | inactive
CC(C)(C#N)c1cc(Cn2cncn2)cc(C(C)(C)C#N)c1 |  | inactive
COc1cc(C(C)(C)C)c(O)c(C(C)(C)C)c1 | 67 µM (active) | 
OCCN1CCNCC1 |  | inactive
NCCCN1CCOCC1 |  | inactive
CCN(CC)c1ccc2c(-c3ccccc3C(=O)O)c3ccc(=[N+](CC)CC)cc-3oc2c1 | 35.2 µM (active) | 
CCCCCCCCCCCCCC(=O)O |  | inactive
CC(C)=CCCC(C)CC=O (stereo unspecified) |  | inactive
